Experimental data as given in the supplement of paper PMC10477191.
± gives the standard deviation of the averaged measurements.

Test system: Drosophila virilis antennal basiconic sensillum AB5
Assay: odor-evoked OSN spike response (post minus pre-stimulus); higher = stronger neuronal excitation
Conditions: odor dilution: 10^-4
Method: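 Single sensillum recordings from antennal basiconic sensilla of D. virilis. A 500 ms pulse of odorant (10^-4 in mineral oil or DMSO) was delivered; the response is the change in spike frequency between the 1 s pre- and post-stimulus windows (spikes/s).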

SMILES	odor-evoked OSN spike response [spikes/s]
CCCCCOC(C)=O [pentyl acetate]	65.7 ± 11
CC(=O)OC/C=C(\C)CCC=C(C)C [geranyl acetate]	81 ± 11
CC(=O)c1ccccc1 [Acetophenone]	65.7 ± 8.1
COc1cccc(OC)c1O [Phenol, 2,6-dimethoxy- (powder)]	54 ± 20
COC(=O)c1ccccc1 [methyl benzoate]	49.2 ± 8.7
